A short description of assay [1]: NCI Yeast Anticancer Drug Screen. Data for the mec2-1 strain (AID 157). The following applies: S. cerevisiae mec2-1 strain, stronger effect = higher value. The gist of the method: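 Test agents were screened against the mec2-1 yeast strain, with defined DNA repair or cell cycle alteration. Growth was scored as inhibition against vehicle-only controls.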
A short description of assay [2]: NCI Yeast Anticancer Drug Screen. Data for the sgs1 mgt1 strain (AID 161).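 Further: 0% = growth of cultures given vehicle only.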 As to conditions: S. cerevisiae sgs1 mgt1 strain, stronger effect = higher value. Summed up: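 Read-out: growth inhibition vs vehicle controls. Cells: mutant yeast strain deficient in DNA damage repair.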
The nature of assay [3]: NCI Yeast Anticancer Drug Screen. Data for the cln2 rad14 strain (AID 165).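 Further: 0% = growth equal to vehicle treated cultures.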 The following applies: S. cerevisiae cln2 rad14 strain, stronger effect = higher value. Summed up: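 Growth of compound-exposed yeast (cln2 rad14 genotype) measured and expressed as inhibition relative to vehicle.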
A short description of assay [4]: NCI Yeast Anticancer Drug Screen. Data for the bub3 strain (AID 167). As to conditions: S. cerevisiae bub3 mutant strain, stronger effect = higher value. The gist of the method: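 Part of a panel of yeast mutants defective in DNA damage repair or cell cycle regulation. Each strain is grown with compound, and inhibition is calculated relative to solvent-treated cultures.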

Assay [5] in a line: NCI Yeast Anticancer Drug Screen. Data for the mlh1 rad18 strain (AID 175). As to conditions: S. cerevisiae mlh1 rad18 strain growth inhibition, stronger effect = higher value. Summed up:
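In this whole-cell yeast screen, a strain with altered DNA damage repair is challenged with compound, and its growth is measured against matched vehicle-treated controls.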

The nature of assay [6]: NCI Yeast Anticancer Drug Screen. Data for the rad50 strain (AID 155).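 Further: 0% = growth of vehicle-only cultures of the same strain.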 As to conditions: S. cerevisiae rad50 strain growth inhibition, stronger effect = higher value. The gist of the method: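 Cells are treated with compound, grown, and their growth is then scored against vehicle-only cultures of the same repair-deficient yeast strain.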
Where [7] appears, read: at 5.0 µM (retest, dose inferred, filed as 0.5).
Setting [8] is: at 50.0 µM (retest, dose inferred, filed as 5.0).

“And” between values parts separate entries of the source, which are not always exact repeats. Equal entries are not always repeated. The panel holds about 79,000 compounds, 15% with a hit somewhere; the sample as a whole holds those more often. A number with no mark means an inactive call. The source made the active and inactive calls. No stated cut-off is given here; in the data, active means growth inhibition above about 70%; inactive means the rest.

In the case of `O=C(/C=C\c1cc(Br)ccc1O)/C=C/c1cc(Br)ccc1O`, the growth inhibition in assay [1] (setting [7]) is 95% (active); in assay [1] (setting [8]), 91% (active); in assay [1] (at 50.0 µM), 75.8% (active); in assay [2] (setting [7]), 80% (active); in assay [2] (setting [8]), 91% (active); in assay [2] (at 50.0 µM), 73.3% (active). Besides, the growth inhibition is 36% in assay [3] (setting [7]); 88% (active) in assay [3] (setting [8]); 36.4% in assay [3] (at 50.0 µM); 95% (active) in assay [4] (setting [7]); 91% (active) in assay [4] (setting [8]); 89% (active) in assay [4] (at 50.0 µM). The results for the growth inhibition in assay [5] (setting [7]), in assay [5] (setting [8]) and in assay [5] (at 50.0 µM) were 48%, 86% (active) and 75% (active), respectively.
In the case of `CC(C)C(OC(=O)c1ccc(NCc2cc(O)ccc2O)cc1)C(C)C`, the growth inhibition in assay [6] (setting [7]) was 21%; in assay [6] (setting [8]), 97% (active); in assay [6] (at 50.0 µM), 89.5% (active); in assay [2] (setting [7]), 35%; in assay [2] (setting [8]), 99% (active); in assay [2] (at 50.0 µM), 90.6% (active). The growth inhibition in assay [3] (setting [7]) is 21%; in assay [3] (setting [8]), 99% (active); in assay [3] (at 50.0 µM), 88% (active); in assay [4] (setting [7]), 29%; in assay [4] (setting [8]), 99% (active); in assay [4] (at 50.0 µM), 89.8% (active). The growth inhibition is 27% in assay [5] (setting [7]), 99% (active) in assay [5] (setting [8]) and 86% (active) in assay [5] (at 50.0 µM).
As for `Nc1nc(N)c2cc(S(=O)c3ccc4ccccc4c3)ccc2n1` (centres undefined), the growth inhibition in assay [6] (setting [7]) was 4%; in assay [6] (setting [8]), 17%; in assay [6] (at 50.0 µM), 24.2%; in assay [2] (setting [7]), 2%; in assay [2] (setting [8]), 9%; in assay [2] (at 50.0 µM), 19.5%. Further, the growth inhibition was -1% in assay [3] (setting [7]); -18% in assay [3] (setting [8]); -42.4% in assay [3] (at 50.0 µM); -21% in assay [4] (setting [7]); -19% in assay [4] (setting [8]); -13.9% in assay [4] (at 50.0 µM). Moreover, the growth inhibition is -4% in assay [5] (setting [7]), 3% in assay [5] (setting [8]) and 13.5% in assay [5] (at 50.0 µM).
Take `O=C(NCCc1c(-c2ccccc2)[nH]c2ccccc12)C(F)(F)F`: the growth inhibition in assay [6] (setting [7]) was 11%; in assay [6] (at 50.0 µM), 46.6%; in assay [1] (setting [7]), -3%; in assay [1] (at 50.0 µM) it was 49.8%; in assay [2] (setting [7]), 10%; in assay [2] (at 50.0 µM) it was 79.5% (active). In addition, the growth inhibition in assay [3] (setting [7]) is -2%; in assay [3] (at 50.0 µM) it was 59.2%; in assay [4] (setting [7]), -10%; in assay [4] (at 50.0 µM) it was 72.5% (active); in assay [5] (setting [7]) it was 3%; in assay [5] (at 50.0 µM), 60.3%.
On to `CC1=CC(O)C2CC1C2(C)C` (centres undefined), for which the growth inhibition is 12.1% and 3.35% and 3.95% in assay [6] (at 50.0 µM); -24.1% and -1.15% and -0.85% in assay [1] (at 50.0 µM); -12.6% and 3.35% and -8.95% in assay [2] (at 50.0 µM); 3.25% and -9% and -2.6% in assay [3] (at 50.0 µM); -6.5% and -10.9% and 2.05% in assay [4] (at 50.0 µM); -8.1% and 0.55% and 8.15% in assay [5] (at 50.0 µM).
Turning to `Cc1cc(-c2ccccc2)nc2nc3ccccc3n12`, the growth inhibition was 2% in assay [6] (setting [7]); 30% in assay [6] (setting [8]); 7.95% in assay [6] (at 50.0 µM); 16% in assay [1] (setting [7]); 21% in assay [1] (setting [8]); 5.8% in assay [1] (at 50.0 µM). The growth inhibition is 14% in assay [3] (setting [7]); 43% in assay [3] (setting [8]); -30.7% in assay [3] (at 50.0 µM); 21% in assay [4] (setting [7]); 82% (active) in assay [4] (setting [8]); 29.2% in assay [4] (at 50.0 µM). Besides, the figures for the growth inhibition in assay [5] (setting [7]), in assay [5] (setting [8]) and in assay [5] (at 50.0 µM) were -6%, 45% and 31.6%, respectively.
Regarding `Nc1ncnc2c1ncn2C1OC(CO)C(O)C1O` (centres undefined), the growth inhibition in assay [6] (at 50.0 µM) is -12.3% and 53.1% and 0.85%; in assay [1] (at 50.0 µM), -10.9% and 11.8% and -9.1%; in assay [2] (at 50.0 µM), -1.8% and 43.4% and 5.55%; in assay [3] (at 50.0 µM), 14.6% and -0.75% and -5.05%; in assay [4] (at 50.0 µM) it was 4.6% and 18.7% and 26.4%; in assay [5] (at 50.0 µM) it was -23.1% and 27.6% and 19.4%.
On to `CC1=NC(C)=C(/C(C)=N/NC(=O)c2ccccc2O)C(C)/C1=C(/C)NNC(=O)c1ccccc1O` (centres undefined), for which the growth inhibition in assay [6] (setting [7]) is 16%; in assay [6] (setting [8]) it was 16%; in assay [6] (at 50.0 µM) it was 74.7% (active); in assay [2] (setting [7]), -1%; in assay [2] (setting [8]), -1%; in assay [2] (at 50.0 µM), 81.1% (active). Further, the growth inhibition in assay [3] (setting [7]) is -2%; in assay [3] (setting [8]), -2%; in assay [3] (at 50.0 µM) it was 62%; in assay [4] (setting [7]) it was -3%; in assay [4] (setting [8]), -3%; in assay [4] (at 50.0 µM), 82.8% (active). Moreover, the growth inhibition in assay [5] (setting [7]) is 2%; in assay [5] (setting [8]), 2%; in assay [5] (at 50.0 µM), 80% (active).
For the compound `Cn1cc(NC(=O)Nc2cc(C(=O)Nc3cc(C(=O)Nc4ccc5cc(S(=O)(=O)O)cc(S(=O)(=O)O)c5c4)n(C)c3)n(C)c2)cc1C(=O)Nc1cc(C(=O)Nc2ccc3cc(S(=O)(=O)O)cc(S(=O)(=O)O)c3c2)n(C)c1`, the growth inhibition was 68% in assay [6] (setting [7]); 98% (active) in assay [6] (setting [8]); 91% (active) in assay [6] (at 50.0 µM); 69% in assay [2] (setting [7]); 99% (active) in assay [2] (setting [8]); 93.5% (active) in assay [2] (at 50.0 µM). Moreover, the growth inhibition in assay [3] (setting [7]) was 33%; in assay [3] (setting [8]), 99% (active); in assay [3] (at 50.0 µM) it was 92.7% (active); in assay [4] (setting [7]), 44%; in assay [4] (setting [8]) it was 98% (active); in assay [4] (at 50.0 µM), 92.5% (active). In addition, the growth inhibition in assay [5] (setting [7]) is 76% (active); in assay [5] (setting [8]), 98% (active); in assay [5] (at 50.0 µM), 90.8% (active).
On to `COC(=O)c1n[nH]c(C)c1N=NN1CCC(C(N)=O)CC1`, for which the growth inhibition in assay [6] (setting [7]) was 30%; in assay [6] (setting [8]), 98% (active); in assay [6] (at 50.0 µM) it was 98.3% (active); in assay [1] (setting [7]) it was -8%; in assay [1] (setting [8]), 99% (active); in assay [1] (at 50.0 µM), 99.2% (active). Further, the growth inhibition in assay [3] (setting [7]) is -1%; in assay [3] (setting [8]), 99% (active); in assay [3] (at 50.0 µM), 97.8% (active); in assay [4] (setting [7]) it was -5%; in assay [4] (setting [8]), 98% (active); in assay [4] (at 50.0 µM), 98.2% (active). Further, the growth inhibition is 36% in assay [5] (setting [7]), 99% (active) in assay [5] (setting [8]) and 99.2% (active) in assay [5] (at 50.0 µM).

These data come from PubChem BioAssay (NCI).
